Measured values published in PubChem BioAssay AID493036 (Sanford-Burnham Center for Chemical Genomics, 2011).
Screen size: about 330,000 compounds; about 560 (0.17%) were called active.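 Rule for the calls: active = activation at or above 40% of the spot to cytoplasm intensity ratio, with at least 20 cells analyzed; inconclusive = wells under 20 cells, flagged as cytotoxic or low count; inactive = the rest.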 Only a selection was taken, and actives are over-represented in it overall.

Tests used:
[1] = NTR1-driven beta-arrestin-GFP spot formation – imaging, U2OS cells, high content, primary screen (AID 493036); details: agonist mode, measured here: cell count, cytotoxicity flag, at 20 µM;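 for activation: 0% = DMSO without peptide and 100% = 100 nM NTR1 peptide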
[2] = target: Neurotensin receptor type 1 (Homo sapiens) (UniProt P30989); experiment: as above; details: agonist mode, at 20 µM, stronger effect = higher value
Neurotensin receptor type 1 (Homo sapiens), sequence (P30989 whole entry, looked up): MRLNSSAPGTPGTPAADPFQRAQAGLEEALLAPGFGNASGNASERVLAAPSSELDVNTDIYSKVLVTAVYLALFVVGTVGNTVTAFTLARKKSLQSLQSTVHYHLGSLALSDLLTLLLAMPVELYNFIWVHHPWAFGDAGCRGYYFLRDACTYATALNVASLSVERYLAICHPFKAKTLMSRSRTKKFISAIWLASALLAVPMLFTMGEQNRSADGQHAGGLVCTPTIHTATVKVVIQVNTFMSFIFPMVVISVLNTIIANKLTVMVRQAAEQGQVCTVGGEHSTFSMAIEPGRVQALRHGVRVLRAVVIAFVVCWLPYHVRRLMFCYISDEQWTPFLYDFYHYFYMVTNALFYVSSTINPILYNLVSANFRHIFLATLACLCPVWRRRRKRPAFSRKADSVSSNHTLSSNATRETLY

## O=C(Oc1ccccc1C(=S)N1CCCCC1)c1cc([N+](=O)[O-])cc([N+](=O)[O-])c1
[1]
  cell count: 41 cells
[2]
  activation: 0.8% (inactive)

## CCC(C)Sc1nc2c(c(=O)[nH]c(=O)n2C)n1CC(O)COc1cccc2ccccc12 (configuration not stated)
[1]
  cell count: 51 cells
[2]
  activation: 4.1% (inactive)

## CCOC(=O)CN1CC23C=CC(O2)C(C(=O)Nc2ccc(F)cc2)C3C1=O (configuration not stated)
[1]
  cell count: 46 cells
[2]
  activation: -1.6% (inactive)

## CCOC(=O)CSC1=C(C#N)C(c2ccco2)C(C(=O)OCc2ccccc2)=C(C)N1 (configuration not stated)
[1]
  cell count: 51 cells
[2]
  activation: 41.1% (active)

## CCCCCCCCCCOC(=O)Cn1c(COc2cccc(OC)c2)[n+](C)c2ccccc21
[1]
  cell count: 71 cells
[2]
  activation: 69.3% (active)

## COc1ccc(C2=NN(c3ccccc3)C(c3cccs3)C2)cc1 (configuration not stated)
[1]
  cell count: 44 cells
[2]
  activation: 1.2% (inactive)

## COc1ccc(C(C[N+](=O)[O-])n2nc(C)cc2C)cc1 (configuration not stated)
[1]
  cell count: 64 cells
[2]
  activation: 47.9% (active)

## CCCCCCCCCCCCN1C(=O)CSC1c1cccnc1 (configuration not stated)
[1]
  cell count: 45 cells
[2]
  activation: 11.6% (inactive)

## CCCCC[C@@H]1C=C(C(=O)O)[C@H](c2ccc(C#N)cc2)N1S(=O)(=O)c1ccc(C)cc1
[1]
  cell count: 52 cells
[2]
  activation: 7.1% (inactive)

## COc1ccc(C2CC(=O)C=C(NCC3CCCO3)C2)cc1 (configuration not stated)
[1]
  cell count: 92 cells
[2]
  activation: -3.9% (inactive)

## CC1=C(C(=O)OCc2ccccc2)C(c2ccco2)n2ncnc2N1 (configuration not stated)
[1]
  cell count: 52 cells
[2]
  activation: -3.8% (inactive)

## O=C(Nc1ccc(F)c([N+](=O)[O-])c1)C1CCCO1 (configuration not stated)
[1]
  cell count: 58 cells
[2]
  activation: -0.8% (inactive)

## O=C1C2N=NN(CC(=O)N3N=C(c4cccc5ccccc45)CC3c3ccccc3)C2C(=O)N1c1ccccc1 (configuration not stated)
[1]
  cell count: 87 cells
[2]
  activation: 2.9% (inactive)

## CCC/C(C)=N\Nc1nc2c(c(=O)n(C)c(=O)n2C)n1C
[1]
  cell count: 58 cells
[2]
  activation: 0.3% (inactive)

## CCCCCCCCCCOC(=O)Cn1c(COc2ccc(C)cc2)[n+](C)c2ccccc21
[1]
  cell count: 48 cells
[2]
  activation: 28.5% (inactive)

## Cc1cc(C)c(NC(=O)C[N+](C)(C)CC(O)COc2cccc3ccccc23)c(C)c1 (configuration not stated)
[1]
  cell count: 43 cells
[2]
  activation: -1.1% (inactive)

## CCCC(C(=O)NC1CCCC1)N(C(=O)Cn1nnc(-c2ccc(C)o2)n1)c1cccc(O)c1 (configuration not stated)
[1]
  cell count: 48 cells
[2]
  activation: 0.6% (inactive)

## Cc1ccccc1C(=O)Nc1cccc(-c2nnc(SCC(=O)O)n2C)c1
[1]
  cell count: 57 cells
[2]
  activation: 1.7% (inactive)

## O=C(Cn1ncc(N2CCCC2)c(Br)c1=O)c1ccc(Cl)cc1
[1]
  cell count: 53 cells
[2]
  activation: 2.8% (inactive)

## Cc1ccc2c(c1)C(O)(CC(=O)c1cccc(-n3cccc3)c1)C(=O)N2 (configuration not stated)
[1]
  cell count: 57 cells
[2]
  activation: 1.6% (inactive)

## O=C(OCC(=O)N1CCCC1=O)c1cc(S(=O)(=O)N2CCOCC2)ccc1Cl
[1]
  cell count: 45 cells
[2]
  activation: -0.7% (inactive)

## COC(c1ccccc1)c1nnc(CCC(=O)N2CCN(CCOc3ccccc3)CC2)o1 (configuration not stated)
[1]
  cell count: 37 cells
[2]
  activation: 0.7% (inactive)

## CCOc1ccc(NC(=O)N2CC=C(n3c(=O)[nH]c4ccccc43)CC2)cc1
[1]
  cell count: 42 cells
[2]
  activation: 0.4% (inactive)

## Cc1ccc(C(C)NC(=O)Cn2nc(C)c([N+](=O)[O-])c2C)cc1 (configuration not stated)
[1]
  cell count: 54 cells
[2]
  activation: 3.1% (inactive)

## CC(C)(C)c1nnc(N/N=C/c2ccc(O)cc2)n(N)c1=O
[1]
  cell count: 60 cells
[2]
  activation: 1.1% (inactive)

## CC(Sc1nn(-c2ccc(Cl)cc2)c(=S)s1)C(=O)NCC1CCCO1 (configuration not stated)
[1]
  cell count: 67 cells
[2]
  activation: -1% (inactive)

## Cc1ccc(N(C(=O)c2sc(C)nc2C)C(C(=O)NC(C)(C)C)c2ccncc2)cc1 (configuration not stated)
[1]
  cell count: 32 cells
[2]
  activation: -0.4% (inactive)

## COc1ccccc1NC(=O)C1CCN(C(=O)c2ccc(C(C)(C)C)cc2)CC1
[1]
  cell count: 46 cells
[2]
  activation: -0.5% (inactive)

## Cc1nn(CC(=O)Nc2ccc(C#N)cc2)c(C)c1[N+](=O)[O-]
[1]
  cell count: 65 cells
[2]
  activation: 0.3% (inactive)

## CCOC(=O)c1cnc2c(c(C)nn2CC)c1Cl
[1]
  cell count: 47 cells
[2]
  activation: 2.2% (inactive)

## O=C(CCNS(=O)(=O)c1cccs1)N1CCN(c2ccc(F)cc2)CC1
[1]
  cell count: 42 cells
[2]
  activation: -0.5% (inactive)

## COc1ccc(C)cc1-n1nnnc1SCC(=O)c1cc(C)n(Cc2ccco2)c1C
[1]
  cell count: 88 cells
[2]
  activation: 2.5% (inactive)

## Cc1ccc2nc3c(cc(C(=O)NCCc4ccccc4)c(=N)n3CC3CCCO3)c(=O)n2c1 (configuration not stated)
[1]
  cell count: 47 cells
[2]
  activation: 0.1% (inactive)

## O=C(CS(=O)(=O)c1ccc(C(F)(F)F)cn1)NNC(=O)c1ccccc1
[1]
  cell count: 55 cells
[2]
  activation: -1% (inactive)

## COc1cccc(OCc2nnc3n2N=C(c2ccccc2)C(CC(=O)O)S3)c1 (configuration not stated)
[1]
  cell count: 51 cells
[2]
  activation: 0.6% (inactive)

## CC(C)c1ccccc1OCC(O)CN(CC(O)COc1cccc2ccccc12)C(C)C (configuration not stated)
[1]
  cell count: 48 cells
[2]
  activation: 46.1% (active)

## O=C(COC(=O)C1CC2C=CC1C2)Nc1ccccc1 (configuration not stated)
[1]
  cell count: 55 cells
[2]
  activation: -0.8% (inactive)

## Fc1ccccc1CNC(=S)Nc1ccc(Cl)cc1
[1]
  cell count: 48 cells
[2]
  activation: 2.3% (inactive)

## COc1ccc(OC)c(S(=O)(=O)n2c([N+](=O)[O-])cnc2C)c1
[1]
  cell count: 68 cells
[2]
  activation: 0.5% (inactive)

## CC1CCN(S(=O)(=O)c2ccc3c(ccn3CC(=O)O)c2)CC1
[1]
  cell count: 71 cells
[2]
  activation: 0.7% (inactive)

## CCOc1ccc(C(C)C)cc1S(=O)(=O)n1nc(C)cc1C
[1]
  cell count: 43 cells
[2]
  activation: 0.1% (inactive)

## COCc1cc(=O)[nH]c(-c2ccc(C(F)(F)F)cc2)n1
[1]
  cell count: 62 cells
[2]
  activation: -0.3% (inactive)

## CC(C)(CNC(=O)Cc1ccc(Cl)cc1Cl)N1CCOCC1
[1]
  cell count: 59 cells
[2]
  activation: -2.3% (inactive)

## O=[N+]([O-])/C=C/c1ccc2c(ccn2Cc2ccccc2)c1
[1]
  cell count: 87 cells
[2]
  activation: 87.3% (active)

## O=C1CN(C(=O)c2ccccc2F)C(c2ccc(F)cc2)c2cc(F)ccc2N1 (configuration not stated)
[1]
  cell count: 89 cells
[2]
  activation: 0% (inactive)

## CC(C)CC1(C(=O)NCc2ccccn2)C=CCN1C(=O)c1ccccc1 (configuration not stated)
[1]
  cell count: 56 cells
[2]
  activation: -0.1% (inactive)

## O=C(/C=C/c1ccc(Cl)cc1Cl)c1cccnc1
[1]
  cell count: 71 cells
[2]
  activation: 29.2% (inactive)

## O=C(Nc1cc(Cl)ccc1N1CCOCC1)c1ccc(N2CCCC2=O)cc1
[1]
  cell count: 53 cells
[2]
  activation: -1.6% (inactive)

## CCOc1ccc(N(CC(=O)Nc2ccccc2F)S(=O)(=O)c2c(C)[nH]c(=O)[nH]c2=O)cc1
[1]
  cell count: 61 cells
[2]
  activation: -0.8% (inactive)

## Nc1c(C(=O)Nc2ccc3c(c2)OCCO3)nnn1Cc1ccccc1
[1]
  cell count: 53 cells
[2]
  activation: 0.3% (inactive)

## COc1ccc(N2CCN(S(=O)(=O)c3ccc4c(c3)N(C(C)=O)CCO4)CC2)cc1
[1]
  cell count: 59 cells
[2]
  activation: 1.4% (inactive)

## Oc1ccccc1C1=NN(c2ccccc2)C(c2ccccc2)C1 (configuration not stated)
[1]
  cell count: 102 cells
[2]
  activation: 48.9% (active)

## O=C(CN1CCCSc2ccccc21)N1CCN(S(=O)(=O)c2ccccc2)CC1
[1]
  cell count: 62 cells
[2]
  activation: 0% (inactive)

## O=C1N(Cc2ccc3c(c2)OCO3)c2ccccc2C1(O)c1c[nH]c2ccccc12 (configuration not stated)
[1]
  cell count: 56 cells
[2]
  activation: 5.6% (inactive)

## CC(C)Cn1c(CCC(=O)O)ccc1-c1cccs1
[1]
  cell count: 50 cells
[2]
  activation: -0.5% (inactive)

## O=C(/C=C/c1ccc(Cl)c([N+](=O)[O-])c1)c1cccnc1
[1]
  cell count: 51 cells
[2]
  activation: 50% (active)

## CN(C)S(=O)(=O)N1CCN(c2ccc([N+](=O)[O-])cc2)CC1
[1]
  cell count: 47 cells
[2]
  activation: 0% (inactive)

## CCOCCCNC(=S)Nc1ccc2nc(N3CCN(CC)CC3)cc(C)c2c1
[1]
  cell count: 73 cells
[2]
  activation: -2% (inactive)

## CCN(C(=O)CSc1ncnc2c1cnn2-c1ccccc1)C1CCS(=O)(=O)C1 (configuration not stated)
[1]
  cell count: 39 cells
[2]
  activation: -0.3% (inactive)

## Cc1cc(/C=C2/SC(=O)N(CC(=O)OC(C)C)C2=O)c(C)n1C
[1]
  cell count: 60 cells
[2]
  activation: 0.9% (inactive)

## COc1ccccc1C(=O)Nn1cnnc1
[1]
  cell count: 66 cells
[2]
  activation: -0.3% (inactive)

## CCOc1ccc2sc(NS(=O)(=O)c3ccc(N)cc3)nc2c1
[1]
  cell count: 62 cells
[2]
  activation: 2.8% (inactive)

## O=C(CCc1ccccc1Cl)Nc1ccc(S(=O)(=O)Nc2nccs2)cc1
[1]
  cell count: 42 cells
[2]
  activation: 1.9% (inactive)

## COc1ccc(C(C(=O)NC2CCCCC2)N(C(=O)CCl)c2ccccc2Cl)cc1 (configuration not stated)
[1]
  cell count: 35 cells
[2]
  activation: 7.8% (inactive)

## Cc1cc(S(=O)(=O)NCc2ccccn2)c(Cl)cc1Cl
[1]
  cell count: 75 cells
[2]
  activation: 0.3% (inactive)

## O=C(Nc1ccncc1)c1ccc(Cl)c([N+](=O)[O-])c1
[1]
  cell count: 85 cells
[2]
  activation: -0.2% (inactive)

## CCCCCCCC(=O)NC(Nc1ccccc1OC)C(Cl)(Cl)Cl (configuration not stated)
[1]
  cell count: 50 cells
[2]
  activation: 2.7% (inactive)

## C#CCCOC(=O)N1C2=NC(C(=O)OC)=C(C(=O)OC)[C@@H]3N(C)c4ccc(OC)cc4[C@]23C[C@H]1C(=O)OC
[1]
  cell count: 67 cells
[2]
  activation: 1.9% (inactive)

## CC1=C(C(=O)Nc2ccccc2)C(c2cccs2)C(C#N)=C(SCC#N)N1 (configuration not stated)
[1]
  cell count: 63 cells
[2]
  activation: 0.8% (inactive)

## COc1ccc([C@H]2CC(=O)C=C(c3ccc(C)cc3)C2)cc1
[1]
  cell count: 62 cells
[2]
  activation: 3.1% (inactive)

## CCN(CC)S(=O)(=O)c1ccc(Cl)c(C(=O)NC(C)C(c2cccs2)N2CCCC2)c1 (configuration not stated)
[1]
  cell count: 57 cells
[2]
  activation: 0.4% (inactive)

## CC(OC(=O)CN1C(=O)COc2ccccc21)C(=O)NCc1ccc(F)cc1 (configuration not stated)
[1]
  cell count: 51 cells
[2]
  activation: 0.8% (inactive)

## Cc1ccc(S(=O)(=O)NNC(=O)/C=C/c2cccc(F)c2)cc1
[1]
  cell count: 75 cells
[2]
  activation: 0% (inactive)

## CCCC(=O)Nc1ncnc2c1ncn2[C@@H]1O[C@@H]2OP(=O)(O)OC[C@H]2[C@H]1OC(=O)CCC
[1]
  cell count: 60 cells
[2]
  activation: 1.1% (inactive)

## CCOc1ccc(CN2CCN(Cc3c[nH]c4ccccc34)CC2)cc1
[1]
  cell count: 62 cells
[2]
  activation: 0.2% (inactive)

## O=S(=O)(c1ccccc1)N1CN(Cc2ccc(F)cc2)c2nc3ccccc3nc21
[1]
  cell count: 40 cells
[2]
  activation: 0.8% (inactive)

## COc1ccc(OC)c(NC(=O)c2cnn(-c3ccccc3Cl)c2NC(=O)c2ccco2)c1
[1]
  cell count: 62 cells
[2]
  activation: 4.9% (inactive)

## CCn1c(Cc2cccs2)nnc1SCC(=O)c1ccc(C)cc1
[1]
  cell count: 56 cells
[2]
  activation: 0.5% (inactive)

## O=C(OCC(O)C(O)COC(=O)c1ccccc1)c1ccccc1 (configuration not stated)
[1]
  cell count: 68 cells
[2]
  activation: 0% (inactive)

## Cc1ccc(NC(=O)[C@H](Cc2ccccc2)NC(=O)C2CCNCC2)cc1
[1]
  cell count: 66 cells
[2]
  activation: -0.1% (inactive)

## CCN(CCNC(=O)C1=C(C)C(=O)OC12CCC(C)CC2)c1ccccc1 (configuration not stated)
[1]
  cell count: 64 cells
[2]
  activation: 3.9% (inactive)
